Assay results taken from PubChem BioAssay (EPA / NIEHS).
Active and inactive are the calls of the source. How the source made its calls: active means hit-call score of the fitted dose curve at least 0.9, where 1 is the maximum; inactive means score below 0.9.

Tests used:
[1] = read-out: Matrix Metallopeptidase 9 (MMP9), MMP9 (gene 4318); experiment: BSK_KF3CT_MMP9: BioMAP Diversity Plus: KF3CT Assay for Matrix Metallopeptidase 9 (MMP9) Biomarker Activity (AID 2283074); conditions: primary human keratinocytes with fibroblasts; actives raise or lower the signal;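 on AC50: MMP9 protein level quantified by ELISA in the co-culture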
Procedure, shortened: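 Keratinocyte plus foreskin fibroblast human primary skin co-culture was dosed with chemical and MMP-9 was quantified by ELISA 24 h later. Bidirectional curve fitting used DMSO as negative control and activity baseline.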

[2] = read-out: urokinase plasminogen activator (uPA), PLAU (gene 5328); experiment: BSK_KF3CT_uPA: BioMAP Diversity Plus: KF3CT Assay for urokinase plasminogen activator (uPA) Biomarker Activity (AID 2283075); conditions: primary human keratinocytes with fibroblasts; actives raise or lower the signal
Procedure, shortened: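 Human keratinocyte plus foreskin fibroblast primary co-culture exposed to chemical for 24 h. uPA levels were quantified by ELISA, and activity was fitted bidirectionally against a DMSO negative-control baseline.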

[3] = read-out: CD40, CD40 (gene 958); experiment: BSK_LPS_CD40: BioMAP Diversity Plus: LPS Assay for CD40 Biomarker Activity (AID 2283076); conditions: primary human HUVEC with PBMC; actives raise or lower the signal
Procedure, shortened: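 Using a multiplexed primary human co-culture (umbilical vein endothelium plus PBMC), CD40 was read by ELISA 24 h after dosing, with cytotoxicity tracked by sulforhodamine B staining of parallel cultures and activity fitted bidirectionally versus DMSO.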

[4] = read-out: E-selectin (Homo sapiens) (UniProt P16581); experiment: BSK_LPS_Eselectin: BioMAP Diversity Plus: LPS Assay for Eselectin Biomarker Activity (AID 2283077); conditions: primary human HUVEC with PBMC; actives raise or lower the signal
Procedure, shortened: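 Dose chemical onto LPS-driven HUVEC/PBMC co-culture; after 24 h, run ELISA for E-selectin; fit up- and down-going responses relative to DMSO control.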

[5] = read-out: Interleukin-8 (IL8), CXCL8 (gene 3576); experiment: BSK_LPS_IL8: BioMAP Diversity Plus: LPS Assay for Interleukin-8 (IL8) Biomarker Activity (AID 2283078); conditions: primary human HUVEC with PBMC; actives raise or lower the signal
Procedure, shortened: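 In this LPS system, chemical-treated human umbilical vein endothelium/PBMC co-cultures were harvested at 24 h for IL-8 ELISA.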

[6] = BSK_LPS_SRB: Viability Assessment in the BioMAP Diversity Plus: LPS Assay (AID 2283079); conditions: primary human HUVEC with PBMC;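 further: total protein by sulforhodamine B absorbance as a cytotoxicity measure; measured one day after compound addition; fitted in both directions against DMSO so loss or gain of signal counts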
Procedure, shortened: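 Cytotoxicity endpoint in human endothelial–PBMC co-culture: 24 h exposure, then SRB (0.1%) staining, 560 nm read.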

[7] = read-out: Interleukin-1 alpha (IL1a), IL1A (gene 3552); experiment: BSK_LPS_IL1a: BioMAP Diversity Plus: LPS Assay for Interleukin-1 alpha (IL1a) Biomarker Activity (AID 2283080); conditions: primary human HUVEC with PBMC; actives raise or lower the signal
Procedure, shortened: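 Primary human HUVEC and PBMC co-culture stimulated with LPS is dosed and harvested at 24 h. Both increases and decreases in ELISA-measured IL-1a are scored relative to DMSO.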

[8] = read-out: Monocyte Chemoattractant Protein-1 (MCP1), CCL2 (gene 6347); experiment: BSK_LPS_MCP1: BioMAP Diversity Plus: LPS Assay for Monocyte Chemoattractant Protein-1 (MCP1) Biomarker Activity (AID 2283081); conditions: primary human HUVEC with PBMC; actives raise or lower the signal;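 on AC50: secreted MCP-1 protein quantified by ELISA in culture supernatant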
Procedure, shortened: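 Values derive from bidirectional fitting against DMSO of ELISA-measured MCP-1 in a human primary endothelial and mononuclear cell co-culture, 24 h after chemical addition under LPS activation.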

[9] = BSK_LPS_PGE2: BioMAP Diversity Plus: LPS Assay for Prostaglandin E2 (PGE2) Biomarker Activity (AID 2283082); conditions: primary human HUVEC with PBMC; actives raise or lower the signal;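 on AC50: secreted prostaglandin E2 measured by ELISA in LPS-stimulated co-culture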
Procedure, shortened: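 Endpoint derived from bidirectional curve fitting versus DMSO of ELISA-measured PGE2 in LPS-stimulated human primary vascular co-culture (HUVEC with PBMC) harvested at 24 h.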

[10] = read-out: Macrophage colony-stimulating factor (MCSF), CSF1 (gene 1435); experiment: BSK_LPS_MCSF: BioMAP Diversity Plus: LPS Assay for Macrophage colony-stimulating factor (MCSF) Biomarker Activity (AID 2283083); conditions: primary human HUVEC with PBMC; actives raise or lower the signal
Procedure, shortened: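 Bidirectional fit versus DMSO of ELISA-measured M-CSF in co-cultured human umbilical vein endothelial cells and PBMC, sampled 24 h after dosing.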

[11] = read-out: Tissue Factor, F3 (gene 2152); experiment: BSK_LPS_TissueFactor: BioMAP Diversity Plus: LPS Assay for Tissue Factor Biomarker Activity (AID 2283084); conditions: primary human HUVEC with PBMC; actives raise or lower the signal
Procedure, shortened: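 Read-out: CD142 ELISA, 24 h. System: LPS-driven human endothelial/PBMC co-culture. Analysis: up- or down-signal fitted against DMSO.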

[12] = read-out: Tumor necrosis factor (Homo sapiens) (UniProt P01375); experiment: BSK_LPS_TNFa: BioMAP Diversity Plus: LPS Assay for Tumour Necrosis Factor alpha (TNFa) Biomarker Activity (AID 2283085); conditions: primary human HUVEC with PBMC; actives raise or lower the signal
Procedure, shortened: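 Primary human vascular co-culture of HUVEC and PBMC; TNFa ELISA 24 h after treatment, analysed as increase or decrease relative to DMSO control.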

[13] = read-out: Vascular cell adhesion molecule 1 (VCAM1), VCAM1 (gene 7412); experiment: BSK_LPS_VCAM1: BioMAP Diversity Plus: LPS Assay for Vascular cell adhesion molecule 1 (VCAM1) Biomarker Activity (AID 2283086); conditions: primary human HUVEC with PBMC; actives raise or lower the signal
Procedure, shortened: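 Primary human vascular co-culture (umbilical vein endothelium plus PBMC) stimulated with LPS received chemical; 24 h later VCAM-1 was read by ELISA. Overt cytotoxicity was assessed by sulforhodamine B staining of parallel cultures at the same time point.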

[14] = read-out: CD40, CD40 (gene 958); experiment: BSK_SAg_CD40: BioMAP Diversity Plus: SAg Assay for CD40 Biomarker Activity (AID 2283088); conditions: primary human HUVEC with PBMC; actives raise or lower the signal
Procedure, shortened: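 Endpoint derived by fitting increases or decreases versus DMSO controls. CD40 is detected by fluorescence ELISA in a human vascular co-culture of endothelium and PBMC at 24 h.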

[15] = read-out: CD69, CD69 (gene 969); experiment: BSK_SAg_CD69: BioMAP Diversity Plus: SAg Assay for CD69 Biomarker Activity (AID 2283089); conditions: primary human HUVEC with PBMC; actives raise or lower the signal;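 on AC50: cell surface CD69 protein quantified by ELISA with fluorescence detection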
Procedure, shortened: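 ELISA, fluorescence read-out: CD69 on human umbilical vein endothelial cell + PBMC co-culture, 24 h post-dosing. Gain or loss of signal fitted bidirectionally against DMSO baseline.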

[16] = read-out: Monocyte Chemoattractant Protein-1 (MCP1), CCL2 (gene 6347); experiment: BSK_SAg_MCP1: BioMAP Diversity Plus: SAg Assay for Monocyte Chemoattractant Protein-1 (MCP1) Biomarker Activity (AID 2283090); conditions: primary human HUVEC with PBMC; actives raise or lower the signal
Procedure, shortened: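 MCP-1 levels in the endothelial–PBMC SAg co-culture were quantified by ELISA at 24 h post-dosing; both increases and decreases versus DMSO scored. Cytotoxicity monitored by SRB total protein in parallel cultures.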

[17] = read-out: E-selectin (Homo sapiens) (UniProt P16581); experiment: BSK_SAg_Eselectin: BioMAP Diversity Plus: SAg Assay for Eselectin Biomarker Activity (AID 2283091); conditions: primary human HUVEC with PBMC; actives raise or lower the signal
Procedure, shortened: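 Endpoint values derive from bidirectional fitting relative to DMSO, using ELISA-measured E-selectin in a human vascular co-culture (umbilical vein endothelium plus PBMC) sampled 24 h after dosing.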

[18] = read-out: Monokine induced gamma interferon (MIG), CXCL9 (gene 4283); experiment: BSK_SAg_MIG: BioMAP Diversity Plus: SAg Assay for Monokine induced gamma interferon (MIG) Biomarker Activity (AID 2283092); conditions: primary human HUVEC with PBMC; actives raise or lower the signal
Procedure, shortened: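 ELISA readout of MIG/CXCL9; primary human umbilical vein endothelial cells co-cultured with peripheral blood mononuclear cells; 24 h post-dose; gain/loss fit vs DMSO baseline.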

[19] = read-out: CD38, CD38 (gene 952); experiment: BSK_SAg_CD38: BioMAP Diversity Plus: SAg Assay for CD38 Biomarker Activity (AID 2283087); conditions: primary human HUVEC with PBMC; actives raise or lower the signal
Procedure, shortened: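 Fluorescence ELISA of cell-surface CD38 served as the read-out, with either increase or decrease fitted against DMSO controls. Cells were a human umbilical vein endothelium plus PBMC co-culture under SEB/TSST-1 stimulation, measured 24 h after dosing.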

Measured: AC50

Sequence of Tumor necrosis factor (Homo sapiens) (P01375 whole entry, looked up): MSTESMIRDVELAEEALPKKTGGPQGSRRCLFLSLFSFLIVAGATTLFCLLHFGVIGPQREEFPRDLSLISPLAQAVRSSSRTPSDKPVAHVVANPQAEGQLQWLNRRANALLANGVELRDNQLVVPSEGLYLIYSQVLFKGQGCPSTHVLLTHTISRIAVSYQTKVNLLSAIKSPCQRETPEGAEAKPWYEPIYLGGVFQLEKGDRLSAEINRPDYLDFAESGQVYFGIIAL
Sequence of E-selectin (Homo sapiens) (P16581 whole entry, looked up): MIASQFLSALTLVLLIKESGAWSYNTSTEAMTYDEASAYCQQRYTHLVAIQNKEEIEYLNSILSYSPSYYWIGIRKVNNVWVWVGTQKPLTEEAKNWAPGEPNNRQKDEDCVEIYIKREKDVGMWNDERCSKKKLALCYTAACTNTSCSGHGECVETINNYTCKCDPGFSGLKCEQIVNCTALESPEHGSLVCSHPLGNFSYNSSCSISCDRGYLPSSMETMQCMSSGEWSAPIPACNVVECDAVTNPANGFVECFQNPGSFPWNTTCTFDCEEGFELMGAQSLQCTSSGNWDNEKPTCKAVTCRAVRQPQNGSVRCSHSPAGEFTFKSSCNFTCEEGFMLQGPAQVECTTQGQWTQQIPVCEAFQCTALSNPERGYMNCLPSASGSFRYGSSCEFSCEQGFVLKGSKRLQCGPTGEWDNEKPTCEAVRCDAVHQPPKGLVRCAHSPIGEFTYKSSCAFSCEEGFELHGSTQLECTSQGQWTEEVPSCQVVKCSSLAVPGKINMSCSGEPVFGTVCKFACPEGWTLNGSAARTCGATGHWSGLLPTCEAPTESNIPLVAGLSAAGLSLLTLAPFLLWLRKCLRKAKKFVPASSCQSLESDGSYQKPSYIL

OCCC(F)(F)C(F)(F)C(F)(F)C(F)(F)F
inactive: [1] | [2] | [3] | [4] | [5] | [6] | [7] | [8] | [9] | [10] | [11] | [12] | [13] | [14] | [15] | [16] | [17] | [18]

OC[C@H]1O[C@@H]2O[C@H]3[C@H](O)[C@@H](O)[C@@H](O[C@H]4[C@H](O)[C@@H](O)[C@@H](O[C@H]5[C@H](O)[C@@H](O)[C@@H](O[C@H]6[C@H](O)[C@@H](O)[C@@H](O[C@H]7[C@H](O)[C@@H](O)[C@@H](O[C@H]1[C@H](O)[C@H]2O)O[C@@H]7CO)O[C@@H]6CO)O[C@@H]5CO)O[C@@H]4CO)O[C@@H]3CO
inactive: [1] | [2] | [3] | [4] | [5] | [6] | [7] | [8] | [9] | [10] | [11] | [12] | [13] | [14] | [15] | [16] | [17] | [18]

CCn1nc(C)c2c1C(=O)NCC(c1ccc(O)cc1)=N2
inactive: [1] | [2] | [3] | [4] | [5] | [6] | [7] | [8] | [9] | [10] | [11] | [13] | [15] | [18]
active: [12] 0.78 µM | [14] 20 µM | [16] 4.49 µM | [17] 0.435 µM

c1ccc(C(O[C@@H]2CCCN(CCc3ccc4c(c3)OCO4)C2)c2ccccc2)cc1
active: [1] 32.2 µM | [3] 29.1 µM | [5] 20 µM | [6] 26.3 µM | [7] 12.5 µM | [10] 29.8 µM | [19] 30.6 µM | [14] 30.4 µM | [15] 30.3 µM | [16] 26.5 µM | [17] 27.6 µM | [18] 30.9 µM
inactive: [2] | [4] | [8] | [9] | [11] | [12] | [13]

Cc1cccc(O)c1C
inactive: [1] | [2] | [3] | [4] | [5] | [6] | [7] | [8] | [9] | [10] | [11] | [12] | [13] | [14] | [15] | [16] | [17] | [18]

NC(N)=O
inactive: [1] | [3] | [4] | [5] | [6] | [7] | [8] | [9] | [11] | [12] | [13] | [14] | [15] | [16] | [17] | [18]

O=C(O)c1cccc(C(=O)O)c1
inactive: [1] | [2] | [3] | [4] | [5] | [6] | [7] | [8] | [9] | [10] | [11] | [12] | [13] | [14] | [15] | [16] | [17] | [18]

c1ccc2cc3ccccc3cc2c1
inactive: [1] | [2] | [3] | [4] | [5] | [6] | [7] | [8] | [9] | [10] | [11] | [12] | [13] | [14] | [15] | [16] | [17] | [18]

CC(=O)c1ccccc1
inactive: [1] | [2] | [3] | [4] | [5] | [6] | [7] | [8] | [9] | [10] | [11] | [12] | [13] | [19] | [14] | [15] | [16] | [17] | [18]

CCc1cccc(CC)c1N
inactive: [1] | [2] | [3] | [4] | [5] | [6] | [7] | [8] | [9] | [10] | [11] | [12] | [13] | [14] | [15] | [16] | [17] | [18]

CCN(CC)C(=S)SSC(=S)N(CC)CC
active: [1] 14.2 µM | [2] 14.8 µM | [3] 30.4 µM | [4] 34.8 µM | [5] 29.7 µM | [6] 31.1 µM | [8] 29.5 µM | [9] 14.9 µM | [10] 30.3 µM | [11] 27.6 µM | [12] 15.4 µM | [13] 28 µM | [19] 31.7 µM | [15] 20 µM | [16] 28.4 µM | [17] 32.6 µM | [18] 36.3 µM

CC[C@H](C)C(=O)O[C@H]1C[C@H](O)C=C2C=C[C@H](C)[C@H](CC[C@@H](O)C[C@@H](O)CC(=O)O)[C@H]21
inactive: [1] | [2] | [3] | [4] | [5] | [6] | [7] | [8] | [9] | [10] | [11] | [12] | [13] | [14] | [15] | [18]
active: [16] 14.6 µM | [17] 7.03 µM

OCCOCCOCCO
inactive: [1] | [2] | [3] | [4] | [5] | [6] | [7] | [8] | [9] | [10] | [11] | [12] | [13] | [14] | [15] | [16] | [17] | [18]

C[C@@H](Oc1ccc(CNC(=O)c2cccnc2Oc2ccc3c(c2)OCO3)c(F)c1)C(=O)O
active: [12] 2.29 µM
inactive: [1] | [2] | [3] | [4] | [5] | [6] | [7] | [8] | [9] | [10] | [11] | [13] | [14] | [15] | [16] | [17] | [18]
